These results are taken from ChEMBL document CHEMBL3988442, “University of Dundee, Small-Polar-MMV Screening Library” (2021).

SMILES strings stand for the structures. For part of these data: Potency and affinity values are given separately.

Holding throughout (parameters): scale not given: direction of the effect not stated beside the values
The target in experiment [1] is Protein translocase subunit SecA (Escherichia coli (strain K12)) (UniProt P10408). Put plainly: Assay to Identify E. coli SecA ATPase Inhibitors. The settings on record: 30 µM. It counts as functional.
Sequence of Protein translocase subunit SecA (Escherichia coli (strain K12)) (P10408 whole entry): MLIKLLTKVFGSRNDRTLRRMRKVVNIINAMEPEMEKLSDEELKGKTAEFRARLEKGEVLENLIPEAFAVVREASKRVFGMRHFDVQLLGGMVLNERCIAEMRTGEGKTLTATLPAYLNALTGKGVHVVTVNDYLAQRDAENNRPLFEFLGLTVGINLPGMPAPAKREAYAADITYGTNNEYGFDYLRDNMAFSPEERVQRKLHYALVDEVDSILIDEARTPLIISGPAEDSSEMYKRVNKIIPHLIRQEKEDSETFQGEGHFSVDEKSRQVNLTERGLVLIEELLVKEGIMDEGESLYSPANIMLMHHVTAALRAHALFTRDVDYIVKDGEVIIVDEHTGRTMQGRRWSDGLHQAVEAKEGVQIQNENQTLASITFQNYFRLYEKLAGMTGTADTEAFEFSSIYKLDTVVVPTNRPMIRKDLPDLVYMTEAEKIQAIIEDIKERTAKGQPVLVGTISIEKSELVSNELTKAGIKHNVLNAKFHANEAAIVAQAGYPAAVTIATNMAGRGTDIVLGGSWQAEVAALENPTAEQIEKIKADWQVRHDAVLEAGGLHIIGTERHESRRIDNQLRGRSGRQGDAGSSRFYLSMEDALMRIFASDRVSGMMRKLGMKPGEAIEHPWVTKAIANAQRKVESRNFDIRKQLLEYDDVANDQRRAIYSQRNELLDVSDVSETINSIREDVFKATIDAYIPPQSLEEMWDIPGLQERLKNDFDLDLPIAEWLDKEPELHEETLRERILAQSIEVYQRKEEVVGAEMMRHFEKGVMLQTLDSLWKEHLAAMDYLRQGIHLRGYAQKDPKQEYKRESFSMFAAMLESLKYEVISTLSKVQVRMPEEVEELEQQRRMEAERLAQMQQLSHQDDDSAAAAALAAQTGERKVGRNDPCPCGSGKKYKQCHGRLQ
The target of experiment [2] is T1, Ubiquitin-activating enzyme e1, putative (Leishmania donovani (strain BPK282A1)) (UniProt E9BSI1).
T1 sequence (whole entry): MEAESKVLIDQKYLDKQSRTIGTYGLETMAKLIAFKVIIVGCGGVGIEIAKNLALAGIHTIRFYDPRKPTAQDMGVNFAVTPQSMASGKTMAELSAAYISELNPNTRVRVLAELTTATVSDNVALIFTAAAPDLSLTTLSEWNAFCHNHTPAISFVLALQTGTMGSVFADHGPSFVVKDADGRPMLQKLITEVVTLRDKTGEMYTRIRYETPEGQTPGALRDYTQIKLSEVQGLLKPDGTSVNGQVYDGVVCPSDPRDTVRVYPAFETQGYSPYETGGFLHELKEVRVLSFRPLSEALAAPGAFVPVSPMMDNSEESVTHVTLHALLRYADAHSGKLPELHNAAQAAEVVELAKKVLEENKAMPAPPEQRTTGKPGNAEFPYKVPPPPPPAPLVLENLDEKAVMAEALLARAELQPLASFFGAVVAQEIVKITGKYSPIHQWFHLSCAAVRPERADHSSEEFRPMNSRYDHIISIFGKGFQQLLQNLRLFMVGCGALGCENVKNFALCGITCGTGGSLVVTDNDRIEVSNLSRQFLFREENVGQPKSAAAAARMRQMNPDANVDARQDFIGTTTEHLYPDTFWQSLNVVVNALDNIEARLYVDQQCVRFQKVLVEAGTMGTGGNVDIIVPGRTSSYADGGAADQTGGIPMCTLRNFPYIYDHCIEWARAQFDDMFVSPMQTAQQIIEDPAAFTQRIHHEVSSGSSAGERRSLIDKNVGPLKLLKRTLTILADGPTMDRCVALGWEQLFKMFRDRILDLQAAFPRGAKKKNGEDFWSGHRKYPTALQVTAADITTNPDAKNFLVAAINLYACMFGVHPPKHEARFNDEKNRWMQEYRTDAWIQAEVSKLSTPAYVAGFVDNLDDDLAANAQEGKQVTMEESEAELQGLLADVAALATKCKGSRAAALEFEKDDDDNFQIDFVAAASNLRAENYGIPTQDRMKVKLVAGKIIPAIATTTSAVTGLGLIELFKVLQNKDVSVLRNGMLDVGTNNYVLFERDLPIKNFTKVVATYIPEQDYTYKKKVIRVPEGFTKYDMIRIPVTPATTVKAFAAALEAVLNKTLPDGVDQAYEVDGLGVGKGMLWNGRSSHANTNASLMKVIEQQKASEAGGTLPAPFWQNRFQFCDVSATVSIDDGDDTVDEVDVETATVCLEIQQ
As to the kind of experiment: Leishmania donovani Ubiquitin Activating Enzyme (LdE1). It counts as functional. To be noted: 30 µM.

Experiment [3] has as its target AMP-activated protein kinase, AMPK (Homo sapiens) (UniProt P54646+O43741+P54619+Q9UGJ0+Q9Y478+Q13131+Q9UGI9). Put plainly: AMP-dependent Kinase enzyme assay. An in vitro enzyme assay that detects ADP turnover that is directly proportional to AMPK activity. This uses naive AMPK that is activated during the assay with MK-8722. It counts as functional. The settings on record: 30 µM.

In experiment [4] the target is Sialic acid-binding Ig-like lectin 9 (Homo sapiens) (UniProt Q9Y336). As to the kind of experiment: Hs-Siglec9 ALPHAscreen SOP 20170721. To be noted: 10 µM.
Sequence of Sialic acid-binding Ig-like lectin 9 (Homo sapiens) (Q9Y336 whole entry): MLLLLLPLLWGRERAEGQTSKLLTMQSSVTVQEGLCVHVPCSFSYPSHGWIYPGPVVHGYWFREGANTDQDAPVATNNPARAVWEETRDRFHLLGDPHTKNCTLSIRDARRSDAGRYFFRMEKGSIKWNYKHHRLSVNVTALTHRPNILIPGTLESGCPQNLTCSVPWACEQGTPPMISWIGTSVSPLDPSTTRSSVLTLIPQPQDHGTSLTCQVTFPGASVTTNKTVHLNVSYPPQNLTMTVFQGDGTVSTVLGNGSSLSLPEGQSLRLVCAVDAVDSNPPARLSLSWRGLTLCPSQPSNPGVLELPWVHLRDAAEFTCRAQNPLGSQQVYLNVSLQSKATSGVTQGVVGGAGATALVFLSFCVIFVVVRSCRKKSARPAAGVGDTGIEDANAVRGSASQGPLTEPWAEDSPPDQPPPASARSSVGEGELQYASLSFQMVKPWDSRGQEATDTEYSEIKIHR
In the next experiment the test system is Trypanosoma cruzi. Put plainly: Trypanosoma cruzi phosphomannomutase and mannose-1-phosphate guanylyltransferase assay. It counts as functional. To be noted: 10 µM.
The target of experiment [5] is T2, Arginase-2, mitochondrial (Homo sapiens) (UniProt P78540).
T2 sequence (whole entry): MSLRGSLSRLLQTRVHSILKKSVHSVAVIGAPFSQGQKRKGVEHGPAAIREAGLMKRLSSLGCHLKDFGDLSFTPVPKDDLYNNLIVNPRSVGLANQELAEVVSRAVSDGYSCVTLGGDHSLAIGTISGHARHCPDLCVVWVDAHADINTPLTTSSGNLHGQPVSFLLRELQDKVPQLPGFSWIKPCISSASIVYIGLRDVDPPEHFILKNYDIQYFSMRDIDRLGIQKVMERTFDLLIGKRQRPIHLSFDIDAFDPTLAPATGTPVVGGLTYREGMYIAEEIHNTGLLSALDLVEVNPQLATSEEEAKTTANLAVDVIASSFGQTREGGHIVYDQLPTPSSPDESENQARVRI
Put plainly: in vitro enzyme assay to detect the production of urea directly proportional to the activity of Arginase II. Further: in the data most compounds retested in dose-response had high values. The experiment is classed as functional. To be noted: 33.3 µM.

In experiment [6] the target is T3, Proteasome subunit beta (Trypanosoma cruzi) (UniProt O96673).
T3 sequence (whole entry): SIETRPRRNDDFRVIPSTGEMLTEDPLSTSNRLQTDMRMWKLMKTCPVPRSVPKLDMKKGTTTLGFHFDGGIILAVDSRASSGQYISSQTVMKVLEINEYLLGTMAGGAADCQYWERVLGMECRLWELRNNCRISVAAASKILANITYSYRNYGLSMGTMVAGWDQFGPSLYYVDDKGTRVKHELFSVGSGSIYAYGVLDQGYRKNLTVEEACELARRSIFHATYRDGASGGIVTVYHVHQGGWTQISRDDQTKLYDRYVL
As to the kind of experiment: Trypanosoma cruzi proteasome chymotrypsin-like activity (TcProtChymo) assay. Further: in the data most compounds retested in dose-response had high values. The experiment is classed as functional. To be noted: 9.37 µM.

The species entered for a further experiment is Homo sapiens. As to the kind of experiment: To identify inhibition of the IFN signalling (Jak-Stat) pathway via expression of an eGFP reporter gene under the control of an IFN-stimulated response element (ISRE) containing MxA promoter. It counts as functional. To be noted: 30 µM.
Experiment [7] concerns the target T4, Tyrosyl-tRNA synthetase, putative (Trypanosoma cruzi (strain CL Brener)) (UniProt Q4DSP6).
T4 sequence (whole entry): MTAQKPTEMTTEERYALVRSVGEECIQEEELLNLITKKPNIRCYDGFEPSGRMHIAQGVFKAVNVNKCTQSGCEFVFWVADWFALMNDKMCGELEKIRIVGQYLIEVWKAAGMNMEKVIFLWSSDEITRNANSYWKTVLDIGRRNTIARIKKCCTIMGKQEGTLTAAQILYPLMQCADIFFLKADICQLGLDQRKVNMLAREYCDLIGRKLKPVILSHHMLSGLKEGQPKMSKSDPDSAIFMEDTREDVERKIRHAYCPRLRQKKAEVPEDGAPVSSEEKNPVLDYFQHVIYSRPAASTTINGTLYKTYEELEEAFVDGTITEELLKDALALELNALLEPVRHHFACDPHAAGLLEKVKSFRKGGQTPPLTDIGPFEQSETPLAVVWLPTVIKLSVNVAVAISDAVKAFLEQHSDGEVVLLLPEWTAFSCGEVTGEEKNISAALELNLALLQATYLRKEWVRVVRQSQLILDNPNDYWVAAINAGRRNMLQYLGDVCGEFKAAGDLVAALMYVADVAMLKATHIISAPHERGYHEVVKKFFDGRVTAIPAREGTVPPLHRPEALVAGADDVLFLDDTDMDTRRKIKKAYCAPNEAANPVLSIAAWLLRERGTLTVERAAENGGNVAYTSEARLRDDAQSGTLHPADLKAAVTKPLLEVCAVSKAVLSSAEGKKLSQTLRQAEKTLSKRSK
As to the kind of experiment: Trypanosoma cruzi tyrosyl tRNA synthetase (TcYRS) _High Tyrosine SOP. Further: in the data most compounds retested in dose-response had high values. The experiment is classed as functional. To be noted: 30 µM.

Experiment [8] addresses T4, Tyrosyl-tRNA synthetase, putative (Trypanosoma cruzi (strain CL Brener)). Put plainly: Trypanosoma cruzi tyrosyl tRNA synthetase (TcYRS) SOP. The experiment is classed as functional. To be noted: 30 µM.
Experiment [9] addresses Chromo domain-containing protein 1 (Saccharomyces cerevisiae (strain ATCC 204508 / S288c) (Baker's yeast)) (UniProt P32657). As to the kind of experiment: ScCHD-1 Enzyme Inhibition Assay. Further: in the data most compounds retested in dose-response had high values. It counts as functional. The settings on record: 30 µM.

Sequence of Chromo domain-containing protein 1 (Saccharomyces cerevisiae (strain ATCC 204508 / S288c) (Baker's yeast)) (P32657 whole entry, the tested form may be a part): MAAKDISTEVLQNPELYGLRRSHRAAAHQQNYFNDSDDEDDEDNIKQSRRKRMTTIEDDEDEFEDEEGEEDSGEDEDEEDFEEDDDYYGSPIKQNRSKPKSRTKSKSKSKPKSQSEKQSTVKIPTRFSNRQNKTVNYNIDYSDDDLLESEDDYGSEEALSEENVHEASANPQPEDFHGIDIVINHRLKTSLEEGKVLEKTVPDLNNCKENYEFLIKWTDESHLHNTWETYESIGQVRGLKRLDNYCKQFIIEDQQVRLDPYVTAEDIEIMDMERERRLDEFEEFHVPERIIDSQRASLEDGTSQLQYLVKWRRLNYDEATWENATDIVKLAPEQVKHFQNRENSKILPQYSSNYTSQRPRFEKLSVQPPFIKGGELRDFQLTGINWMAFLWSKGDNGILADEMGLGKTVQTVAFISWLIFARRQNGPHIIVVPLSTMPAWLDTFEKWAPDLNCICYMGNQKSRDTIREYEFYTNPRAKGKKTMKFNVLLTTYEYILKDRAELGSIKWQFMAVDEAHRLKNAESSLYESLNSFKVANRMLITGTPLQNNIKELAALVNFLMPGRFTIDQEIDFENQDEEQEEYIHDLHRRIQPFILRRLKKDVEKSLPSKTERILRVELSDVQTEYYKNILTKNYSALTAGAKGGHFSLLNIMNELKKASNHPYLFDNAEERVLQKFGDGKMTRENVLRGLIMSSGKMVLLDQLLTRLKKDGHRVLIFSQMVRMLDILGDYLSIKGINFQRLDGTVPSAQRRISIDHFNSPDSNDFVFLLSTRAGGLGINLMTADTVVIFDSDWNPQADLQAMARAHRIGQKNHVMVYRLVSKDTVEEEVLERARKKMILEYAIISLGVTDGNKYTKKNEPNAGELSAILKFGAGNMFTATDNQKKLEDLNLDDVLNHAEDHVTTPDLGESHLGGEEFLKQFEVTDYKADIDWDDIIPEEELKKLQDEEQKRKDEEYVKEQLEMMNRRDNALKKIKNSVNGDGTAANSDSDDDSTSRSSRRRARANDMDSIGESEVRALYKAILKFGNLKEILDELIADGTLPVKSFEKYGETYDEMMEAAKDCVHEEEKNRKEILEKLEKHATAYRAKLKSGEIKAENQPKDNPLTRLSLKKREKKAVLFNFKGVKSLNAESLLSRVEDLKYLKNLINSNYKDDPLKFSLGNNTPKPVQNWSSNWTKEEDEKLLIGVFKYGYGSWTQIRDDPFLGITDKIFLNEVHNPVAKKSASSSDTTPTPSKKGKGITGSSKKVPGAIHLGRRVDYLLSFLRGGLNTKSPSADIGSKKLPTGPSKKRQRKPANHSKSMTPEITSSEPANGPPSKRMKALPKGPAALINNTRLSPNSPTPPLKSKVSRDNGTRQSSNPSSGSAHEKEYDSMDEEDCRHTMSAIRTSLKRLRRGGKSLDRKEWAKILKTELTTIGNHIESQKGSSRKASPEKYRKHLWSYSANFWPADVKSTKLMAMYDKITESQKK

Turning to `CSc1ccc(NC(=O)Nc2ccc3c(c2)N(S(C)(=O)=O)CC3)cc1`, the Percent Effect in [1] was -1.27%; in [2] it was -23.4%; in experiment [3], -4.52%; in experiment [4] it was 3.62%; in the experiment on Trypanosoma cruzi, 3.06%; in experiment [5], -93.5%. Besides, the Percent Effect in experiment [6] was 27.9%; in the experiment listed under Homo sapiens it was 30.8%; in experiment [7], -6.35%; in [8] it was -14.1%; in [9], -6.55%.

For the compound `COc1cc(NC(=O)c2ccccc2F)c(C(=O)N(C)C)cc1OC`, the Percent Effect in experiment [1] is 1.19%; in experiment [2] it was 5.2%; in experiment [3], 0.986%; in experiment [4], 2.38%; in the experiment with Trypanosoma cruzi, -7.96%; in [5], -8.28%. The Percent Effect was 18.8% in [6]; -4.11% in the experiment filed under Homo sapiens; 3.23% in experiment [7]; 11.1% in experiment [8]; -2.46% in experiment [9].

Take `Cc1nn(C)c(Cl)c1CNCc1cccnc1N1CCOCC1`: the Percent Effect in [1] was -8.75%; in [2] it was 21.1%; in experiment [3], -0.469%; in experiment [4], -3.82%; in the experiment on Trypanosoma cruzi, 0.682%; in experiment [5], -3.55%. Further, the Percent Effect in experiment [6] was 21%; in the experiment filed under Homo sapiens, 3.88%; in experiment [7] it was 9.57%; in [8], 18.2%; in experiment [9] it was -6.81%.

With `CC(C)OCCN(Cc1cccc(O)c1)C1CCC(O)CC1` (centres undefined), the Percent Effect in experiment [1] is -4.61%; in [2], 0%; in experiment [3], -1.14%; in [4], -7.69%; in the experiment with Trypanosoma cruzi, -5.96%; in experiment [5] it was 0.744%. The Percent Effect in experiment [6] was 4.89%; in the experiment filed under Homo sapiens, -1.68%; in experiment [7], 0%; in [8], -1.24%; in [9], -0.807%.

For `Cc1cc(CN2CCN(C(=O)c3sccc3C(C)C)CC2)no1`, the Percent Effect in [1] was -1.68%; in [2], 2.6%; in experiment [3], 4.01%; in experiment [4], 0.935%; with Trypanosoma cruzi, 4.41%; in experiment [5], 4.84%. Besides, the Percent Effect is 1.86% in [6]; 5.54% in the experiment filed under Homo sapiens; 2.86% in experiment [7]; 7.06% in experiment [8]; -3.8% in experiment [9].

As to `COc1cc(CN(C)C(=O)NCCC2CCCO2)ccc1SC` (centres undefined), the Percent Effect in [1] was -3%; in experiment [2] it was 8.11%; in experiment [3], -5.1%; in experiment [4], 2.6%; with Trypanosoma cruzi, 0.781%; in experiment [5], 0.833%. Moreover, the Percent Effect in [6] is 10.1%; in the experiment filed under Homo sapiens it was -25.6%; in [7], -13.9%; in experiment [8] it was 3.66%; in experiment [9], -5.8%.

Regarding `CS(=O)(=O)CCC(=O)NC1(c2cccc(Br)c2)CC1`, the Percent Effect is -2.11% in [1]; 13.5% in [2]; -4.94% in experiment [3]; 18.2% in experiment [4]; 6.37% with Trypanosoma cruzi; 1.43% in [5]. For the same compound, the Percent Effect in experiment [6] is 15%; in the experiment filed under Homo sapiens, -3.85%; in experiment [7] it was 3.7%; in experiment [8], 12.2%; in [9], -3.61%.

For `COc1cccc(S(=O)(=O)NC(=O)COc2c(C)cccc2C)c1`, the Percent Effect in [1] is -5.17%; in experiment [2], 7.79%; in experiment [3], -10.1%; in [4], -4.14%; in the experiment on Trypanosoma cruzi, -2.81%; in experiment [5], 2.13%. Further, the Percent Effect in [6] is 6.08%; in the experiment filed under Homo sapiens it was 10.3%; in experiment [7], 0%; in experiment [8] it was 12.2%; in experiment [9], -4.1%.

For the compound `Cc1cnn(C2CCCN(C(=O)c3cc(C)sc3C)C2)c1` (centres undefined), the Percent Effect in experiment [1] is 2.61%; in experiment [2], 7.89%; in [3], 4.46%; in experiment [4], -9.37%; with Trypanosoma cruzi it was -4.97%; in experiment [5], 1.18%. Further, the Percent Effect in experiment [6] is 18.7%; in the experiment filed under Homo sapiens, -4.44%; in [7] it was 5.32%; in [8], 7.79%; in [9], -5.57%.
